An excerpt weighted towards active compounds, which were near 4% of everything screened.
HIF-2a block = HIF-2a reporter inhibitors, primary screen, luminescence, 786-0 RCC cells; inhibition, % at 18.8 µM; 786-0 RCC cells HIF-2a reporter, luciferase luminescence, overnight; AID 624352, 2012; 360,000 tested, 0.72% active;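 active = inhibition of the luminescence signal of 40% or more relative to plate controls, in a single-dose primary screen at 18.75 µM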
CF NFkB block = inhibitors of PAF-induced NF-kB signaling, primary screen, cell-based, GFP fluorescence, uHTS | KKLEB NF-kB-GFP reporter, GFP fluorescence overnight | inhibition, % at 5 µM | 360,000 tested, 0.86% active | AID 588850, 2011;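 active = at least 50% inhibition at 5 µM, scaled per plate between neutral and stimulator controls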;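 also: PAF is a Pseudomonas aeruginosa culture filtrate used as stimulus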
KKLEB cytotox = cytotoxicity in KKLEB CF airway cells, primary screen, cytotoxicity control for CF NF-kB inhibitor project, cell-based, uHTS, fluorescence assay plates; KKLEB CF airway cells viability, ATPlite luminescence, overnight; active compounds read low; cells stimulated with P. aeruginosa culture filtrate; activity change (cytotoxicity), % at 5 µM; 360,000 tested, 0.36% active; AID 602141, 2011;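 active = corrected activity change at or below -50% at 5 µM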
TROY signal inh = inhibitors of TROY-driven NF-kB signaling, primary screen, Q293 LMP1-TROYcd cells, NF-kB luciferase, uHTS. Q293 LMP1-TROYcd NF-kB luciferase reporter, 4 h. inhibition, % at 10 µM. 360,000 tested, 0.98% active. AID 1347056, 2019;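 active = compounds whose plate-normalised and pattern-corrected inhibition of the luciferase reporter signal at the single screening dose is 50% or more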
Peg3 prom inh-1 = Peg3 promoter-driven luciferase inhibitors, primary screen, cell-based, HeLa, luciferase luminescence | HeLa PEG-Prom luciferase reporter, overnight | inhibition, % at 20 µM | 360,000 tested, 1.7% active | AID 588405, 2011;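 active = inhibition of at least 50% at 20 µM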
TWEAK-Fn14 inh = inhibitors of TWEAK-Fn14 signaling, primary screen, luciferase reporter cells, uHTS. 360,000 tested, 2% active. TWEAK-stimulated Fn14 reporter cells, luciferase luminescence, 8 h. inhibition, % at 10 µM; in the data active = inhibition above about 50%
Peg3 prom inh-2 = Peg3 promoter reporter inhibitors, retest, confirmation, cell-based, HeLa, luciferase reporter, single concentration. inhibition, % at 20 µM. shares compounds with Peg3 prom inh-1. HeLa PEG-Prom luciferase reporter, luminescence, overnight. 1,300 tested, 84% active. AID 602417, 2012;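 active = at 20 µM dose, 40% or more inhibition averaged across four replicates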
Large screens that a line does not name were inactive (follow-up assays come after a bar, where shown).

COc1cccc(CNC(=O)CN(c2ccc(C(C)C)cc2)S(=O)(=O)c2c(C)noc2C)c1	none
Brc1ccc(N=Nc2ccc3ccccc3n2)cc1	HIF-2a block 62, KKLEB cytotox -98, TROY signal inh 76, Peg3 prom inh-1 73, TWEAK-Fn14 inh 99 | Peg3 prom inh-2 68
CCn1c(SCC(=O)Nc2nc3ccc(OC)cc3s2)nc2c1c(=O)n(C)c(=O)n2C	Peg3 prom inh-1 62, TWEAK-Fn14 inh 58 | Peg3 prom inh-2 inactive
COc1ccc(COCC(O)CN2CCC(CN3C(=O)c4cccc5cccc(c45)C3=O)CC2)cc1OC (centres undefined)	none
O=[N+]([O-])c1cc(-c2csc(NCCc3nc4cc(C(F)(F)F)ccc4n3CCCO)n2)ccc1Cl	Peg3 prom inh-1 54 | Peg3 prom inh-2 inactive
Cc1cc(Br)ccc1NC(=O)CNC(=O)Cn1ncc(Cl)c(Cl)c1=O	CF NFkB block 91, KKLEB cytotox -51, Peg3 prom inh-1 111, TWEAK-Fn14 inh 60 | Peg3 prom inh-2 98
CC(C)Cc1cc(C(=O)Nc2ccc(Br)cc2)no1	none
COc1ccc(C(NC(C)=O)c2ccc3cccnc3c2O)c(OC)c1 (centres undefined)	Peg3 prom inh-1 61 | Peg3 prom inh-2 65
O=C(Nc1ccncc1)c1ccc2c(c1)OCCO2	none
O=C(N/N=C/c1ccccc1Cl)c1n[nH]c2c1CCCC2	TROY signal inh 74, Peg3 prom inh-1 78, TWEAK-Fn14 inh 97 | Peg3 prom inh-2 inactive
CCc1ccc(-c2nc(NC(=O)c3ccc(OCC(=O)Nc4ccc(F)cc4)c(OC)c3)sc2C)cc1	none
COC(=O)[C@@]1(C(C)C)N=C(c2cc(OC)c(OC)c(OC)c2)[C@]2(O1)C(=O)N(C)c1ccccc12	none (no result: CF NFkB block, KKLEB cytotox, Peg3 prom inh-1)
CN(CCCS(=O)(=O)[O-])c1ccc(/C=C/c2ccc3ccccc3[n+]2C)cc1	none
CCN1CCN(c2ncc(C(=O)Nc3cc(Cl)ccc3OC)c3ccccc23)CC1	Peg3 prom inh-1 61 | Peg3 prom inh-2 57
COC(=O)c1ccc2nc(-c3cccc(N)c3)cn2c1	TROY signal inh 53, Peg3 prom inh-1 68, TWEAK-Fn14 inh 95 | Peg3 prom inh-2 inactive
O=c1c2c3c(sc2nc(N2CCNCC2)n1CCc1ccccc1)CCCCC3	Peg3 prom inh-1 105 | Peg3 prom inh-2 96
Cc1cc(C=C2C(=O)c3ccccc3C2=O)c(C)n1-c1ccccc1	HIF-2a block 56, Peg3 prom inh-1 69, TWEAK-Fn14 inh 89 | Peg3 prom inh-2 65
Oc1c(Cl)cc(Cl)c2cccnc12	TROY signal inh 63, Peg3 prom inh-1 64 | Peg3 prom inh-2 66
O=C(COC(=O)CSc1ccc(F)cc1)NC1CCCCCC1	none
O=C(O)C(C=C(Cl)Cl)N1CCOCC1 (centres undefined)	none
CS(=O)(=O)c1sc(C#N)c2c1C(=O)CC(c1ccccc1)C2 (centres undefined)	HIF-2a block 95, CF NFkB block 81, TROY signal inh 80, Peg3 prom inh-1 98, TWEAK-Fn14 inh 64 | Peg3 prom inh-2 97
CC1=C(C)CC2C(C1)C(=O)c1ccc(Br)cc1S2(=O)=O (centres undefined)	none
O=C(CCl)N1c2ccccc2Sc2ccc3ccccc3c21	Peg3 prom inh-1 107 | Peg3 prom inh-2 100
CCCCCCSc1cc(-c2nc3ccc(C)cn3c2NCCCC)ccc1OC	Peg3 prom inh-1 79 | Peg3 prom inh-2 93
Cc1ccc(S(=O)(=O)N2CCN(C(=O)COC(=O)CSc3ccccc3)CC2)c(C)c1	none
OCCN1CCN(CCCN2c3ccccc3Sc3ccc(Cl)cc32)CC1	none
COc1ccc(NC(=O)c2cc3c(CO)cnc(C)c3oc2=Nc2cccc(C)c2)c(OC)c1	Peg3 prom inh-1 89 | Peg3 prom inh-2 inactive
Cc1nnc(NC(=O)CC23CC4CC(CC(C4)C2)C3)s1	none
COc1ccc(C)cc1Nc1n[n+](-c2ccccc2)c(-c2ccc(N(C)C)cc2)s1	Peg3 prom inh-1 62 | Peg3 prom inh-2 50
C[C@H]1COC(=O)[C@@H](CC(=O)OC(C)(C)C)C/C=C\C[C@@H](CC(=O)N(CCO)Cc2ccccc2)C(=O)N1	none
CCCCCCN1C=CC(=C2C(=O)c3ccccc3C2=O)C=C1	KKLEB cytotox -58, TROY signal inh 82, Peg3 prom inh-1 58, TWEAK-Fn14 inh 97 | Peg3 prom inh-2 43
Cc1cc(C)cc(NC(=O)Nc2c(Br)cnn2C)c1	none
COc1ccc2oc(=O)c(C(=O)N3CCN(C(=O)c4ccco4)CC3)cc2c1	none
CC[C@H](C)[C@H]1O[C@]2(CC[C@@H]1C)C[C@@H]1C[C@@H](CC=C(C)[C@@H](O[C@H]3C[C@H](OC)[C@@H](O[C@H]4C[C@H](OC)[C@@H](O)[C@H](C)O4)[C@H](C)O3)[C@@H](C)C=CC=C3CO[C@@H]4[C@H](O)C(C)=C[C@@H](C(=O)O1)[C@]34O)O2	HIF-2a block 53, CF NFkB block 56, KKLEB cytotox -51, Peg3 prom inh-1 84, TWEAK-Fn14 inh 100 | Peg3 prom inh-2 inactive
CC(=O)NC(c1ccc2ccccc2c1)c1ccc2cccnc2c1O (centres undefined)	Peg3 prom inh-1 64 | Peg3 prom inh-2 71
Cc1noc(C)c1COc1ccccc1C(=O)N(C)CC(=O)Nc1ccc(F)c(F)c1F	none
CC(=O)c1cccc(-c2ccnc3c2CC(C(=O)Nc2cccc(NS(C)(=O)=O)c2)O3)c1 (centres undefined)	Peg3 prom inh-1 59 | Peg3 prom inh-2 57
CC1(C)CC(NCCN2CCN(C3=CC(=C(C#N)C#N)CC(C)(C)C3)CC2)=CC(=C(C#N)C#N)C1	Peg3 prom inh-1 50 | Peg3 prom inh-2 44
NC(=O)C1CCN(C(=O)CNC(=O)c2ccc(F)cc2)CC1	none
CC(=NNC(=S)N1CCN(C2CCCCCC2)CC1)c1ccccn1	Peg3 prom inh-1 102 | Peg3 prom inh-2 99
COc1ccc(C2NCCc3c2[nH]c2ccccc32)cc1COc1ccc(F)cc1 (centres undefined)	Peg3 prom inh-1 97 | Peg3 prom inh-2 98
CCC(=O)Nc1cccc(NC(=O)c2cc3ccccc3o2)c1	none
COC(=O)C[C@H]1CC[C@@H](NC(=O)Nc2c(C)noc2C)[C@@H](CO)O1	none (no result: CF NFkB block, KKLEB cytotox, TROY signal inh, Peg3 prom inh-1, TWEAK-Fn14 inh)
Cc1cc(C(=O)N/N=C2\CC(=O)CC(C)(C)C2)c(C)n1-c1ccc(F)cc1	none

Screening data: PubChem, Sanford-Burnham Center for Chemical Genomics
